The Kd is the free concentration of one partner at which half of the binding sites on the other are occupied at equilibrium, for simple one-to-one binding. The low end stands for a tighter complex, the high end for a looser complex.
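Also: kd values determined as follow-up on hits from a single-replicate KINOMEscan panel screen.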

The first assay relates to T1, DRAK1.
T1 construct: gene STK17A
Regarding `CC(C)(C)OC(=O)NC1CCCN(c2cc(-c3ccc4c(N)n[nH]c4c3)nc(N)n2)C1` (centres unmarked) [GSK2286096], binding was characterised by a dissociation constant (Kd) of 130 nM.

`Fc1cccc(COc2ccc(Nc3ncnc4nn5ccccc5c34)cc2Cl)c1` [GW689066] showed a Kd of more than 10000 nM.

`CC(C)(C)c1ccc(-n2cnc3c(N)ncnc32)cc1` [SKF-97263] yielded a Kd of 450 nM.

`C[C@H]1CC[C@@H](C(=O)Nc2ccccc2)CN1c1cc(-c2ccc3c(N)n[nH]c3c2)nc(N)n1` [GSK2283293] came in with a Kd of 11 nM.

`Nc1nc(-c2ccc3c(N)n[nH]c3c2)cc(N2CCCCC2)n1` [GSK2228768]: the Kd worked out at 110 nM.

A further assay has as its system DYRK1B.
Take `CC(C)(C)OC(=O)NC1CCCN(c2cc(-c3ccc4c(N)n[nH]c4c3)nc(N)n2)C1` (centres unmarked) [GSK2286096]: the Kd is more than 10000 nM.

`Cc1cc(N2CCC(NS(=O)(=O)c3ccc(F)cc3)CC2)nc(Nc2cccc(C#N)c2)n1.O=C(O)C(F)(F)F` [GSK1653537]: the Kd stood at 2800 nM.

The compound `Nc1n[nH]c2nnc(-c3ccccc3)cc12` [SB-517389] gave a Kd of 7000 nM.

On to `COc1ccc(Nc2nccc(N3CCC(NC(=O)c4cccc(NC(C)=O)c4)C3)n2)cc1` (centres unmarked) [GSK1379732], for which the Kd was more than 10000 nM.

The subject of the next assay is EGFR.
`Fc1cccc(COc2ccc(Nc3ncnc4cc[nH]c34)cc2Cl)c1` returned a Kd of 1.3 nM.

As to `Cl.c1ccc(Cn2ccc3cc(Nc4ncnc5ccccc45)ccc32)cc1` [GW275568], the Kd came out at 5 nM.

In the case of `Cl.Fc1ccccc1COc1ccc(Nc2ncnc3ccc(-c4nnc(C(F)(F)F)o4)cc23)cc1Cl` [GW424170], binding was characterised by a dissociation constant (Kd) of 43 nM.

With `Clc1cc(Nc2ncnc3cc[nH]c23)ccc1OCc1ccccn1`, the Kd worked out at 8.4 nM.

`CS(=O)(=O)CCNCc1nc(-c2ccc3ncnc(Nc4ccc(OCc5cccc(F)c5)c(Cl)c4)c3c2)cs1.Cl` [GW583340] came in with a Kd of 0.69 nM.

`CS(=O)(=O)CCNCc1ccc(-c2ccc3ncnc(Nc4ccc(OCc5ccccc5)c(Cl)c4)c3c2)o1.Cl` [GW574783] registered a Kd of 0.82 nM.

For the compound `Cl.O=S(=O)(c1cccc(F)c1)c1ccc(Nc2ncnc3cc(Br)sc23)cc1Cl` [GSK306886], the Kd worked out at 61 nM.

Regarding `N#Cc1ccc(Oc2ccc(Nc3ncnc4cc[nH]c34)cc2Cl)cc1`, the Kd came to 97 nM.

For the compound `Fc1cccc(COc2ccc(Nc3ncnc4sc(-c5ccc[nH]5)cc34)cc2Cl)c1` [GW707818], the Kd was determined as 2.6 nM.

Consider `COc1cc2c(Nc3cccc(NC(=O)c4ccccc4)c3)ncnc2cc1OCCCN1CCOCC1` [GSK223810], for which the Kd was 1400 nM.

For the compound `O=C(CCO)NCCn1ccc2ncnc(Nc3ccc(Oc4cccc(C(F)(F)F)c4)c(Cl)c3)c21`, the Kd stood at 2.3 nM.

On to `Oc1ccc2ncnc(Nc3ccc(OCc4ccccc4)cc3)c2c1` [GI262866], for which binding was characterised by a dissociation constant (Kd) of 9.3 nM.

`NC(=O)c1sc(-n2cnc3ccccc32)cc1OCc1ccccc1F` [GSK1024306] returned a Kd of 1300 nM.

In turn, `COc1cc2ncnc(Nc3ccc(OCc4ccccc4Br)c(Cl)c3)c2cc1OC.Cl` [GI261590] had a Kd of 2.4 nM.

`Cn1ccc2ncnc(Nc3ccc(Oc4cccc(Cl)c4)c(Cl)c3)c21` showed a Kd of 4.3 nM.

Compound `Cl.c1ccc(Cn2ncc3cc(Nc4ncnc5ccccc45)ccc32)cc1` [GW273749] came in with a Kd of 7.6 nM.

For the compound `OCCOCCn1ccc2ncnc(Nc3ccc(Oc4cccc(Cl)c4)c(Cl)c3)c21`, the affinity, expressed as Kd, was 8.5 nM.

The subject of the next assay is EPHA3.
Regarding `Cl.Cn1ccc(-c2cccc(Nc3ccnc4cc(-c5nccs5)ccc34)c2)n1` [GW525701], the Kd was more than 10000 nM.

`CCn1c(-c2ccncc2)nc2cnccc21` [SB-735216] registered a Kd of more than 10000 nM.

Regarding `O=c1cc(N2CCOCC2)nc2n(Cc3cccc(Cl)c3)ccn12` [GSK2296823], the Kd is more than 10000 nM.

(Values after paper PMC5540273 (PLoS ONE, 2017).)
